Holding throughout (assay): protein-binding microarray (PBM); PBM: ~300 nM protein, 6 mM HEPES pH 7.8, 80 mM KCl, 0.5 mM EDTA, 0.5 mM EGTA, 6% glycerol, 35 ng/ul poly-dIdC, 1% milk, 1 h, room temperature; Ap Aiptasia and Nv Nematostella (sea anemones) / Co Capsaspora / Aq Amphimedon (sponge) / Dm Drosophila / Hu human; RHD is the Rel homology domain; high values mean tight binding
What all share (details): dsDNA, one strand shown

For test [1], the target named is T1, GST-Ap-NF-kB RHD (Exaiptasia pallida (Aiptasia), UniProt A0A913YAJ5 2-422).
T1 sequence: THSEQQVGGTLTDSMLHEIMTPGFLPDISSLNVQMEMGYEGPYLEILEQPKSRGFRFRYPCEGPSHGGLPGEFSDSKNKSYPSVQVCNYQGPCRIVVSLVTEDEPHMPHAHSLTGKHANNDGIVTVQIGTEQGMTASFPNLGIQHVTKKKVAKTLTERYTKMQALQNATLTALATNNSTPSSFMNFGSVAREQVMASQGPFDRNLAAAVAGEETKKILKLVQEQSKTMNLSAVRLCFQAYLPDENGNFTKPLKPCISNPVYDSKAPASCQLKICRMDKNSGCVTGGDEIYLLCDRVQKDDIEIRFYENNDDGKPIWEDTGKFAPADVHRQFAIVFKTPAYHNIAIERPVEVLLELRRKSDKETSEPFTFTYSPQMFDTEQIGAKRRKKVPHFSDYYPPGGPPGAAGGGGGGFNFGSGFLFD

In test [2] the target is T2, GST-Nv-NF-kB (Cys allele) (Nematostella vectensis, UniProt E5G601 2-411).
T2 sequence: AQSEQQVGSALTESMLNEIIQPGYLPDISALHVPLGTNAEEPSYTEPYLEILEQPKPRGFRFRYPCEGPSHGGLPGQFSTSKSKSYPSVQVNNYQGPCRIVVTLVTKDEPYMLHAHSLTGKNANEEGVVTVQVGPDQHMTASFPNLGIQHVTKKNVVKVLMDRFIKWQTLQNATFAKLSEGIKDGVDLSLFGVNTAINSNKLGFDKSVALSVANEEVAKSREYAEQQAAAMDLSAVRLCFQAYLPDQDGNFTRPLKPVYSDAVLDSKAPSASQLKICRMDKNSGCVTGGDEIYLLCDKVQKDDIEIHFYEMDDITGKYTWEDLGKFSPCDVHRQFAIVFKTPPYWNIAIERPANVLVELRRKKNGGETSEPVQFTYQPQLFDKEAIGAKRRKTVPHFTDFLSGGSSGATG

For test [3], the target named is T3, GST-Nv-NF-kB (Ser allele) (Nematostella vectensis, UniProt A7UNT2 2-411).
T3 sequence: T2 sequence with Q21R, C66S, S207N, E215Q, V217A, E225K, A268E, D399E

The target in test [4] is T4, GST-Co-NF-kB (Capsaspora owczarzaki, UniProt F1ARL5 200-546).
T4 sequence: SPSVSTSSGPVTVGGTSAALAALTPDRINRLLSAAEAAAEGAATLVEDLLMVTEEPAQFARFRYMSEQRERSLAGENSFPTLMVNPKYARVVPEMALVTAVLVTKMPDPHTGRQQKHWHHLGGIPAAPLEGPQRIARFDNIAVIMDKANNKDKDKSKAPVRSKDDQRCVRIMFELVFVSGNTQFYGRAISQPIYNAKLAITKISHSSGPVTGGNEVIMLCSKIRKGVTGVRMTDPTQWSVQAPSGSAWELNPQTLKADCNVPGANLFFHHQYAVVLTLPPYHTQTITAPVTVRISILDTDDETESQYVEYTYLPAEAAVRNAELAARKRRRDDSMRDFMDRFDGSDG

Test [5] concerns the target T5, GST-Dm-Relish (Drosophila melanogaster, UniProt Q94527 99-473).
T5 sequence: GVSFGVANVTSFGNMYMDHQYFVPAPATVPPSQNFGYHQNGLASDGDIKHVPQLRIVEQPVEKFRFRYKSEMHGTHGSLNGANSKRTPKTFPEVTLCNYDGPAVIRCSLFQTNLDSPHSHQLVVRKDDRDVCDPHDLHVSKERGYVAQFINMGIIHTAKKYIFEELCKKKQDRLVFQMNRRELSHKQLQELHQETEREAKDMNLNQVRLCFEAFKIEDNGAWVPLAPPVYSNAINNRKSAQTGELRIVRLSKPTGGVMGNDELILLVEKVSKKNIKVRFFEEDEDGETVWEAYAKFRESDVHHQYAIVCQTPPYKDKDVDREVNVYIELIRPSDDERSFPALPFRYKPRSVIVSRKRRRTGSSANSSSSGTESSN

Test [6] concerns the target T6, GST-Aq-NF-kB (Amphimedon queenslandica, UniProt A9Y5G7 2-389).
T6 sequence: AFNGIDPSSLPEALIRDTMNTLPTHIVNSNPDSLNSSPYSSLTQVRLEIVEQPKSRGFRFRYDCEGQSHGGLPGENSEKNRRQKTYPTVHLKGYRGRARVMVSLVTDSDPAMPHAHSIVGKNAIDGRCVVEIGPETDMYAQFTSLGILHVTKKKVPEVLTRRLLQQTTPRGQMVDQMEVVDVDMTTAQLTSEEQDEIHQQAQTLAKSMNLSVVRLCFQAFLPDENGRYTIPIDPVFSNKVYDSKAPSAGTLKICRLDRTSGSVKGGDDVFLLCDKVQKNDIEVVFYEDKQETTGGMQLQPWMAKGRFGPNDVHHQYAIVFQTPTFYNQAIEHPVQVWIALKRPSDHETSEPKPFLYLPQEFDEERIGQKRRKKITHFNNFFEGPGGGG

In test [7] the target is GST-Hu-p50 (Homo sapiens, UniProt P19838 7-356).

Here are results for twelve sequences from article PMC5700166.

Numbering of substitutions follows the chain as printed.

Sequence of GST-Hu-p50 (P19838 7-356): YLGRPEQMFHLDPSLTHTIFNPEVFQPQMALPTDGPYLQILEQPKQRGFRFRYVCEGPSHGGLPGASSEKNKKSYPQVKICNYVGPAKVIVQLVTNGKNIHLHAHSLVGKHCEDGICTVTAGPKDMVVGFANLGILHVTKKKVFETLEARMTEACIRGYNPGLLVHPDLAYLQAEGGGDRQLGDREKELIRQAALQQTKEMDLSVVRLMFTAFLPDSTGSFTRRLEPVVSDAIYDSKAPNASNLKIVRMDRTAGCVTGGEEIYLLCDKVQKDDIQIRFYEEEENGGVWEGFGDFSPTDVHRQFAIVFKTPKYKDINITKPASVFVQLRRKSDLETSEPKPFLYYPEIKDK

In the case of “CCGATTAACATCAAACATTCCCTTGATGTTAATCGGGTCTTGATTCGCTTGACGCTGCTG”, the binding signal in test [1] turned out to be 2.36 z-score; in test [2] it was 4.96 z-score; in test [3], 4.25 z-score; in test [4], 1.95 z-score; in test [5] it was 2.37 z-score; in test [6], 5.41 z-score. In test [7], this sequence showed a binding signal of 3.27 z-score.

For the sequence “CCGATTAACATCACCTTTCCCCCTGATGTTAATCGGGTCTTGATTCGCTTGACGCTGCTG”, the binding signal in test [1] is 6.53 z-score; in test [2], 6.31 z-score; in test [3] it was 7.29 z-score; in test [4], 9.42 z-score; in test [5] it was 2.89 z-score; in test [6], 4.77 z-score. The sequence also showed a binding signal in test [7] of 5.65 z-score.

For the sequence “CCGATTAACATCAGAGAATTCCCTGATGTTAATCGGGTCTTGATTCGCTTGACGCTGCTG”, the binding signal in test [1] amounted to 5.32 z-score; in test [2] it was 7.57 z-score; in test [3] it was 7.07 z-score; in test [4] it was 2.8 z-score; in test [5], 4.51 z-score; in test [6], 6.73 z-score. In addition, the binding signal in test [7] worked out at 5.27 z-score.

“CCGATTAACATCAGCGATTCCCCTGATGTTAATCGGGTCTTGATTCGCTTGACGCTGCTG”: the binding signal in test [1] was 6.31 z-score; in test [2] it was 6.55 z-score; in test [3], 8.57 z-score; in test [4] it was 5.5 z-score; in test [5], 3.63 z-score; in test [6], 4.44 z-score. For the same sequence, the binding signal in test [7] was determined as 5.54 z-score.

In the case of “CCGATTAACATCACGGGGGAATATGATGTTAATCGGGTCTTGATTCGCTTGACGCTGCTG”, the binding signal in test [1] is 8.53 z-score; in test [2] it was 7.14 z-score; in test [3], 7.03 z-score; in test [4], 10.6 z-score; in test [5] it was 4.66 z-score; in test [6] it was 5.84 z-score. The same sequence came in with a binding signal in test [7] of 6.21 z-score.

With “CCGATTAACATCAGGGGAATACCTGATGTTAATCGGGTCTTGATTCGCTTGACGCTGCTG”, the binding signal worked out at 9.84 z-score in test [1]; 11.8 z-score in test [2]; 10.1 z-score in test [3]; 5.97 z-score in test [4]; 9.67 z-score in test [5]; 10.5 z-score in test [6]. Also, the binding signal in test [7] was determined as 6.93 z-score.

As for “CCGATTAACATCAGGGGATTTGATGATGTTAATCGGGTCTTGATTCGCTTGACGCTGCTG”, the binding signal in test [1] was 6.34 z-score; in test [2], 6.28 z-score; in test [3] it was 8.85 z-score; in test [4], 2.37 z-score; in test [5], 4.27 z-score; in test [6] it was 4.26 z-score. This sequence also showed a binding signal in test [7] of 6.12 z-score.

“CCGATTAACATCAAGATTCCCCCTGATGTTAATCGGGTCTTGATTCGCTTGACGCTGCTG”: the binding signal in test [1] amounted to 8.66 z-score; in test [2], 9.42 z-score; in test [3], 10.6 z-score; in test [4], 9.18 z-score; in test [5] it was 7.1 z-score; in test [6], 7.31 z-score. In test [7], the binding signal was 7.32 z-score.

“CCGATTAACATCACGTAATTCCCTGATGTTAATCGGGTCTTGATTCGCTTGACGCTGCTG”: the binding signal stood at 3.45 z-score in test [1]; 4.96 z-score in test [2]; 5.01 z-score in test [3]; 4.02 z-score in test [4]; 6.81 z-score in test [5]; 4.89 z-score in test [6]. The sequence also yielded a binding signal in test [7] of 3.49 z-score.

“CCGATTAACATCAAAGAATTCCCTGATGTTAATCGGGTCTTGATTCGCTTGACGCTGCTG”: the binding signal in test [1] was 5.56 z-score; in test [2], 7.26 z-score; in test [3], 7.47 z-score; in test [4] it was 4.52 z-score; in test [5], 5.42 z-score; in test [6], 6.11 z-score. Further, the binding signal in test [7] came to 5.05 z-score.

For “CCGATTAACATCAGACATTCCCCTGATGTTAATCGGGTCTTGATTCGCTTGACGCTGCTG”, the binding signal in test [1] was determined as 7.03 z-score; in test [2], 8.78 z-score; in test [3], 8.26 z-score; in test [4], 5.38 z-score; in test [5] it was 4.78 z-score; in test [6] it was 6.59 z-score. In addition, in test [7], the binding signal was 5.51 z-score.

Turning to “CCGATTAACATCAAAGATCCCCCTGATGTTAATCGGGTCTTGATTCGCTTGACGCTGCTG”, the binding signal in test [1] was 7.86 z-score; in test [2], 7.46 z-score; in test [3] it was 7.79 z-score; in test [4], 6.69 z-score; in test [5], 8.85 z-score; in test [6] it was 6.88 z-score. This sequence also yielded a binding signal in test [7] of 6.85 z-score.
